In the supplement of paper PMC9694430:

Experiments:
Assay in all cases: thermal shift delta Tm vs DMSO control; higher = stronger stabilization (binding)
Details in all cases: 12.5 µM; protein concentration 2 µM
LOC_OS02G45750-cb003 = test system: LOC_OS02G45750-cb003
Method in brief: (§1)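 Compounds dissolved in DMSO were added to purified rice kinase domain constructs, which had been expressed in E. coli, for differential scanning fluorimetry. Each well held 19.5 μl of 2 μM kinase in 100 mM potassium phosphate pH 7.5, 150 mM NaCl, 10% glycerol and 5 × SYPRO Orange. Fluorescence was followed from 25°C to 95°C at a rate of 0.05°C/s. Shifts in Boltzmann-fitted melting temperature are triplicate means relative to DMSO-only protein.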

LOC_OS02G54510-cb004 = test system: LOC_OS02G54510-cb004
Method in brief: as §1

LOC_OS03G04050-cb001 = test system: LOC_OS03G04050-cb001
Method in brief: as §1

LOC_OS03G12390-cb001 = test system: LOC_OS03G12390-cb001
Method in brief: as §1

LOC_OS03G27990-cb004 = test system: LOC_OS03G27990-cb004
Method in brief: as §1

LOC_OS03G50450-cb001 = test system: LOC_OS03G50450-cb001
Method in brief: as §1

LOC_OS03G50810-cb003 = test system: LOC_OS03G50810-cb003
Method in brief: as §1

LOC_OS04G35114-cb001 = test system: LOC_OS04G35114-cb001
Method in brief: as §1

LOC_OS04G38480-cb003 = test system: T1, LOC_OS04G38480-cb003
T1 sequence (whole entry): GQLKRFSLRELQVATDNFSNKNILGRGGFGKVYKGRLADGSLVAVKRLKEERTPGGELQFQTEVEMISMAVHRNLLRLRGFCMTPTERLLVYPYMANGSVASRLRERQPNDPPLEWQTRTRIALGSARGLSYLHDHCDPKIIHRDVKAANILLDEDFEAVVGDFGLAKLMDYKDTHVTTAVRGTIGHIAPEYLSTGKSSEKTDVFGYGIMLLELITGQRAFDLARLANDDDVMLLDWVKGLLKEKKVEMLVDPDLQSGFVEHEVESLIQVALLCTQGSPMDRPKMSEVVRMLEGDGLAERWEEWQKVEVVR
Method in brief: as §1

LOC_OS04G41100-cb001 = test system: T2, LOC_OS04G41100-cb001
T2 sequence (whole entry): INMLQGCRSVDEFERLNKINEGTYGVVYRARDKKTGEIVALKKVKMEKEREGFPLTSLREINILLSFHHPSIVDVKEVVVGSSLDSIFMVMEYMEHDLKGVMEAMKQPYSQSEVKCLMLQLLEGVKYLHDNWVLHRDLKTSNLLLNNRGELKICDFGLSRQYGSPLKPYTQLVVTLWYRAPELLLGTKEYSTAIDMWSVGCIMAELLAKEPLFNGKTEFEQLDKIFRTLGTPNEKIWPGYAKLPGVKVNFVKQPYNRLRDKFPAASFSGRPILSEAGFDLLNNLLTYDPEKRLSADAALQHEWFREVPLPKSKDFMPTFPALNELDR
Method in brief: as §1

LOC_OS04G57630-cb004 = test system: LOC_OS04G57630-cb004
Method in brief: as §1

LOC_OS05G07850-cb002 = test system: LOC_OS05G07850-cb002
Method in brief: as §1

LOC_OS05G16824-cb004 = test system: LOC_OS05G16824-cb004
Method in brief: as §1

LOC_OS05G28520-cb001 = test system: LOC_OS05G28520-cb001
Method in brief: as §1

LOC_OS05G30820-cb001 = test system: LOC_OS05G30820-cb001
Method in brief: as §1

LOC_OS05G43570-cb004 = test system: LOC_OS05G43570-cb004
Method in brief: as §1

LOC_OS06G16330-cb003 = test system: LOC_OS06G16330-cb003
Method in brief: as §1

LOC_OS06G22820-cb001 = test system: T3, LOC_OS06G22820-cb001
T3 sequence (whole entry): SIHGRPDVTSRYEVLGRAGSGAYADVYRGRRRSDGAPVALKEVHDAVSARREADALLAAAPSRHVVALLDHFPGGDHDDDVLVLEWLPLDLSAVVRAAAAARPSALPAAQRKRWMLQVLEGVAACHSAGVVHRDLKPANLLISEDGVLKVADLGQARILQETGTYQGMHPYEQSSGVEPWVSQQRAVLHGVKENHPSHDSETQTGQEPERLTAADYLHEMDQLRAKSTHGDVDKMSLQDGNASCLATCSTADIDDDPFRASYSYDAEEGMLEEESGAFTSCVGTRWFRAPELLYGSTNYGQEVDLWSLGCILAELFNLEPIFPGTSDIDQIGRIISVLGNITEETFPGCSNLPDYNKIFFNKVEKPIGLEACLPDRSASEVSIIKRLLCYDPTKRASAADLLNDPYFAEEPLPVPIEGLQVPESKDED
Method in brief: as §1

LOC_OS07G06570-cb004 = test system: LOC_OS07G06570-cb004
Method in brief: as §1

LOC_OS07G07230-cb001 = test system: LOC_OS07G07230-cb001
Method in brief: as §1

LOC_OS06G16330-cb003, sequence (as listed by the source): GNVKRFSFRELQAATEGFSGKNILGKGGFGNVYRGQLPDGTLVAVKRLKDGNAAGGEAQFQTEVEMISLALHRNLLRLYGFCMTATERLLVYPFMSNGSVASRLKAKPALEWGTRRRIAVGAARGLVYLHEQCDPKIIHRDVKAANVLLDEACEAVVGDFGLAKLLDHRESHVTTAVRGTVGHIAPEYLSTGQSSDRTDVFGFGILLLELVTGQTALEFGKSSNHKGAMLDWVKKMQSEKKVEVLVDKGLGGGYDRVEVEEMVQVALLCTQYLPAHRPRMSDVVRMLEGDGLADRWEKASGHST

SMILES	thermal shift delta Tm (LOC_OS02G45750-cb003) [°C]	thermal shift delta Tm (LOC_OS02G54510-cb004) [°C]	thermal shift delta Tm (LOC_OS03G04050-cb001) [°C]	thermal shift delta Tm (LOC_OS03G12390-cb001) [°C]	thermal shift delta Tm (LOC_OS03G27990-cb004) [°C]	thermal shift delta Tm (LOC_OS03G50450-cb001) [°C]	thermal shift delta Tm (LOC_OS03G50810-cb003) [°C]	thermal shift delta Tm (LOC_OS04G35114-cb001) [°C]	thermal shift delta Tm (LOC_OS04G38480-cb003) [°C]	thermal shift delta Tm (LOC_OS04G41100-cb001) [°C]	thermal shift delta Tm (LOC_OS04G57630-cb004) [°C]	thermal shift delta Tm (LOC_OS05G07850-cb002) [°C]	thermal shift delta Tm (LOC_OS05G16824-cb004) [°C]	thermal shift delta Tm (LOC_OS05G28520-cb001) [°C]	thermal shift delta Tm (LOC_OS05G30820-cb001) [°C]	thermal shift delta Tm (LOC_OS05G43570-cb004) [°C]	thermal shift delta Tm (LOC_OS06G16330-cb003) [°C]	thermal shift delta Tm (LOC_OS06G22820-cb001) [°C]	thermal shift delta Tm (LOC_OS07G06570-cb004) [°C]	thermal shift delta Tm (LOC_OS07G07230-cb001) [°C]
c1cc(-c2cnn3cc(-c4ccc(OCCN5CCCCC5)cc4)cnc23)ccn1 [Dorsomorphin 2HCl]	15.2	0.73	0.67	1.8	9.39	1.81	7.51	9.17	3.72	3.16	6.96	9.81	12.6	3.18	1.22	0.81	8.76	0.18	1.04	1.17
O=C(NCCCNc1nc(Nc2cccc(NC(=O)N3CCCC3)c2)ncc1I)c1cccs1	14.3	1.24	0.97	7.32	0.57	6.67	6.52	7.01	3.4	2.91	5.69	12.1	10.4	0.99	3.99	1.24	9.95	0.36	0.51	0.21
Cc1cc([C@@H](C)Nc2ccccc2C(=O)O)c2nc(N3CCOCC3)cc(=O)n2c1	0.61	0.49	0.29	0.3	0.29	0.63	0.56	0.73	0.55	0.37	0.31	-0.01	-0.08	0.3	0.51	0.63	-0.44	0.63	1.04	-0.17
FC(F)(F)c1ccc(Nc2nc3ccc(Oc4ccnc(-c5ncc(C(F)(F)F)[nH]5)c4)cc3[nH]2)cc1 [Raf265 derivative]	1.97	0.28	0.92	1.89	0.72	1.24	1.68	0.2	2.16	1.09	1.36	0.46	7.37	1.01	0.29	1.6	1.16	0.73	1.65	0.27
CC(C)Nc1cc(-c2c[nH]c(C(=O)N[C@H](CO)c3cccc(Cl)c3)c2)c(Cl)cn1	0.06	0.08	0.57	1.86	0.44	0.2	0.3	1.54	1.63	1.97	-0.02	2.27	-2.75	0.6	0.63	0.49	0.62	0.65	1.26	-0.16
Nc1[nH]nc2nnc(-c3c(-c4ccccc4)nn4ccccc34)cc12	1.41	0.54	0.66	1.36	0.56	1.03	0.41	1.11	0.15	0.75	0.25	2.77	2.12	0.56	0.84	0.89	1.11	0.39	0.46	0.64
